Among all 190,000 compounds or so, about 930 (0.49%) were called active. This is one part of the list. Entries with a potency or affinity are not part of this list. Values without a mark were called inactive.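 Rule for the calls: active = z-score of insulin promoter reporter brightness in nuclei below -3 at 5 µM, with at least 500 cells counted; inconclusive = wells with under 500 cells, flagged as toxic or sparse; inactive = the rest.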
Test: decrease of insulin promoter-GFP reporter – imaging, high-content screening, mouse beta cells (AID 1628)
Conditions: MIN6 insulin promoter GFP reporter, at 5 µM, active compounds read low

Structure (SMILES)	z-score
COc1ccc(-c2ccc(-c3nnc(Cc4ccc(OC)c(OC)c4)o3)cc2)cc1	-4.88 (active)
COc1cccc(NC(=O)CSc2nncn2N)c1	0.29
Nc1cc(S(=O)(=O)Nc2ccccc2Cl)ccc1N1CCOCC1	2.18
CC1CCN(C(=O)c2cc3nc(C4CC4)cc(C(F)(F)F)n3n2)CC1	-0.53
O=C1S/C(=C/c2ccc(N3CCOCC3)o2)C(=O)N1Cc1ccc(F)cc1	11.4
CCOC(=O)CC1C(=O)NCCN1c1nc2c(C)cccn2c(=O)c1/C=C1\SC(=S)N(CC(C)C)C1=O (stereo not drawn)	16.9
Cc1cccc(NC(=O)CCNS(=O)(=O)c2cccc3nonc23)c1	0.73
COCCCNC(=O)c1c(N)n(/N=C/c2cccnc2)c2nc3ccccc3nc12	-3.07 (active)
COc1ccc(-c2ccc3c(N)c(C(=O)c4cccc(OC)c4)sc3n2)cc1	4.07
CC(C)OCCCn1c(NN)nc2ccccc2c1=O	-4.32 (active)
CCCCc1nnc(NC(=O)CSc2nc(O)c(Cc3ccccc3)c(=O)[nH]2)s1	2.27
CCCN1C(=O)/C(=C/c2c(N3CCNC(=O)C3CC(=O)OC)nc3c(C)cccn3c2=O)SC1=S (stereo not drawn)	6.46
CN1C2CCC1/C(=C/c1cccn1C)C(=O)/C2=C\c1cccn1C	3.1
CC(=O)Nc1sc(/C(C#N)=C\c2cccc(Cl)c2)nc1-c1ccc(C)cc1	15.6
CCCN1C(=O)/C(=C/C=C2\N(CC)c3ccccc3C2(C)C)SC1=S	12.5
COCCn1c(C)cc(C(=O)CSc2ncnc3sc4c(c23)CCC4)c1C	-8.03 (active)
Cc1nn(C)cc1CNC(=O)c1cc2n(n1)C(C(F)(F)F)CC(c1cccs1)N2 (stereo not drawn)	-3.69 (active)
O=C(CSc1ccccn1)Nc1cccc2ccccc12	2.55
C/C(=N\Nc1ccc([N+](=O)[O-])cc1)c1cc2ccccc2o1	5.52
CC12CCC(C/C1=N/O)C2(C)C (stereo not drawn)	0.65
CN(/C(=N\S(=O)(=O)c1ccccc1)c1ccccc1)c1ccc(O)cc1	1.42
Cc1ccc(S(=O)(=O)N(C)c2ccc(C(=O)N3CCCCC3)cc2)cc1	-5.08 (active)
CCc1ccc2nc3sc(C(=O)N4CCc5ccccc54)c(N)c3cc2c1	4.93
CCOC(=O)c1nnn(-c2nonc2N)c1CN1CCCCCC1	0.52

Structure (SMILES)	z-score
COC(=O)c1ccc(C(=O)Nc2cc(Cl)ccc2Cl)cc1NC(=O)c1ccc(N(C)C)cc1	-4.37 (active)
CCC(=O)N1c2ccccc2C(N(C(C)=O)c2ccccc2)CC1C (stereo not drawn)	0.92
CCc1ccc(NC(=S)Nc2ccc3cn[nH]c3c2)cc1	-5.26 (active)
COC(=O)CCC(NC(=O)c1cc(C)oc1C)C(=O)OC (stereo not drawn)	0.79
Cc1n[nH]c(C)c1N1C(=O)c2cccc3c(N4CCCCCC4)ccc(c23)C1=O	8.27
O=C(CNC(=O)c1cccc(F)c1)N/N=C/c1cc(Br)ccc1OC(=O)/C=C/c1ccco1	-8.62 (active)
COc1ccc(CN(C(=O)c2ccc(-c3ccccc3)[nH]2)C(C(=O)NC(C)(C)C)c2ccncc2)cc1 (stereo not drawn)	2.66
CN1CC=C2C(C#N)=C(N)C(C#N)(C#N)[C@H](c3cccs3)[C@H]2C1	10.3
N#C/C(=C\N1CCN(Cc2ccc3c(c2)OCO3)CC1)c1nc2ccccc2s1	3.92
O=C(N/N=C/c1cn(-c2ccccc2)nc1-c1ccccc1)c1ccco1	-4.01 (active)
Cc1ccccc1C(=O)NCCCc1ccccc1	-5.2 (active)
CCN(CC)C(=O)C1CCN(Cc2cccc(OCc3ccccc3)c2)CC1	-4.22 (active)
CC(C)CCn1c(CN(C)Cc2ccccc2)nc2c1c(=O)n(C)c(=O)n2C	-5.09 (active)
CCOC(=O)c1c2c3c(c(Cl)ccc3[nH]c1=O)C(=O)c1ccccc1-2	-3.28 (active)
CC(=O)NC(c1ccc(Cl)cc1)c1c(O)ccc2ccc(O)cc12 (stereo not drawn)	10.6
CCc1nc(C)cn1S(=O)(=O)c1cc(OC)c(C)cc1C	-4.29 (active)
Nc1c(C(=O)N/N=C/c2ccccc2Cl)oc2nc(-c3ccccc3)cc(-c3ccco3)c12	6.17
Cc1[nH]ccc(=O)c1OCc1c(Cl)cccc1Cl	-6.12 (active)
OC(COc1ccc2c(c1)CCC2)Cn1cnc2ccccc21 (stereo not drawn)	-4.14 (active)
O=C(OCC(=O)N1CCN(C(=O)c2ccco2)CC1)c1ccccc1OCc1ccccc1	11.8
O=c1oc2c3c4c(cc2c(C(F)(F)F)c1CCN1CCOCC1)CCCN4CCC3	7.75
CC(=O)c1cccc(NC(=O)c2c(F)c(F)c(F)c(F)c2F)c1	0.06
O=C(/C=C/c1ccccc1)NCC(=O)N/N=C/c1ccccc1[N+](=O)[O-]	3.03
O=c1c2ccccc2c(C=Nc2ccccc2O)c(O)n1-c1nccs1	4.35

Structure (SMILES)	z-score
NS(=O)(=O)c1ccc(NC(=S)NCc2ccccc2)cc1	-4.47 (active)
CC(C)N1CCc2c(sc(NC(=O)c3ccc(S(=O)(=O)N4CCc5ccccc54)cc3)c2C(N)=O)C1	4.91
Cc1cc(N2CCCC2)ccc1/C=C1/C(=O)N(C)C(=S)N1C	3.32
Cc1ccc(SCc2cc(-c3ccc(Cl)cc3)no2)cc1	3.09
CCOc1ccc(OCC)c(-c2c(=O)n(OCc3ccc(Cl)cc3)c3ccccc3[n+]2[O-])c1	3.34
CCN1/C(=C/C(C)=C/c2sc3ccccc3[n+]2CC)Sc2ccccc21	-3.52 (active)
Cc1ccc(NC(=O)N(Cc2ccc3c(c2)OCO3)Cc2cc3cc4c(cc3[nH]c2=O)OCCO4)cc1	-5.39 (active)
COc1ccc(C)cc1NC(=O)COC(C)=O	3.48
CN(C)N(C)C(=O)C(O)(c1ccccc1)c1ccccc1	-3.03 (active)
O=C(CSCC(=O)N1CCCc2ccccc21)Nc1nc(-c2ccccc2)cs1	-4.03 (active)
CCOC(=O)C1=C(C)NC(=O)CC1c1cc2c(cc1[N+](=O)[O-])OCO2 (stereo not drawn)	3.01
NC(=O)c1ccc(N2CCN(c3ccc(O)cc3)CC2)c([N+](=O)[O-])c1	-3.43 (active)
Nc1nc(N2CCN(C(=O)c3ccco3)CC2)nc2ccc(Br)cc12	-3.6 (active)
Cc1cc2c(=O)n(Cc3ccco3)c(SCC(=O)c3ccc(Cl)s3)nc2s1	-9.67 (active)
CCc1ccccc1NC1=CC(=O)CC(C)(C)C1	1.6
O=C(Nc1ccon1)c1cccc(S(=O)(=O)N2CCCCC2)c1	3.46
S=c1[nH]nc(-c2ccccc2)n1CC1CCCO1 (stereo not drawn)	3.06
COC(=O)CSc1nc2ncc(Cl)cc2[nH]1	-4.43 (active)
Nc1ncnc2c1ncn2CCOc1ccccc1	-4.5 (active)
Cc1oc(C)c2c(=O)ccc3c(c12)OC(N)=C(C#N)C3c1ccccc1 (stereo not drawn)	6.6
Cn1cc(/C=C2\SC(=S)N(NC(=O)c3ccccc3)C2=O)c2ccccc21	6.71
Cc1ccc(NS(=O)(=O)c2ccc(CCC(=O)O)cc2)cc1	1.37
COCCN(C(=S)Nc1ccc(C)cc1C)C(C)c1cccs1 (stereo not drawn)	1.14
Cc1ccccc1SCc1noc(C(=O)NC(C)C)c1C(=O)O	3.02

Structure (SMILES)	z-score
CCOc1ccc(NC(=O)N2CCCC2C(=O)NCC2CCCO2)cc1 (stereo not drawn)	-3.14 (active)
Cc1ccc(-n2c3c(c(=O)[nH]c2=O)C(C(F)(F)F)(C(F)(F)F)NC(=O)N3)cc1	3.01
CC(C)OC(=O)c1c2c(n3ccccc13)C(=O)c1ccccc1C2=O	11.7
Cc1cccn2c(=O)c(/C=C3\SC(=S)N(CC(C)C)C3=O)c(NCCCOC(C)C)nc12	12.1
N#C/C(=C\c1ccc(N2CCCCC2)o1)C(=O)Nc1cccc(Br)c1	12.9
CC1CC(=O)C2=C(C1)OC(N)=C(C#N)C2c1coc2ccccc2c1=O (stereo not drawn)	3.02
CCOc1ccccc1N=C1NC(=O)CS1	-6.97 (active)
COc1cc(=O)n(C)c2c(OCC3OC(C)(C)OC3(C)C)cccc12 (stereo not drawn)	-0.95
O=C(CN1CCCCCCC1)N/N=C/c1ccc(F)cc1F	-7.88 (active)
CCN1C(=O)/C(=C/c2ccc(N3CCCC3)cc2)NC1=S	15.8
COc1ccc(N=c2oc3c(OC)cccc3cc2C(=O)NCc2ccco2)c(OC)c1	-3.31 (active)
Cc1cccc(OCCCCCn2ccnc2)c1C	-4.58 (active)
Cc1nn(-c2c(Cl)cc(Cl)cc2Cl)c(=O)c2ccccc12	3.38
CCOc1ccc(-n2c(O)c(/C=N/Nc3nnc(C)c(=O)[nH]3)c3ccccc3c2=O)cc1	-5.62 (active)
COc1cc(C(=O)Oc2ccccc2/C=N/NC(=O)c2ccc(C)c(Cl)c2)cc(OC)c1OC	-5.2 (active)
Cc1ccc(OCC2Cn3c(nc4c3c(=O)n(C)c(=O)n4C)O2)cc1 (stereo not drawn)	-6.54 (active)
CCOc1cc(C(=O)OCC(=O)NC(C)c2ccccc2)ccc1OCC(=O)N1CCOCC1 (stereo not drawn)	2.57
CC1CN(c2oc(COc3ccc(Cl)cc3Cl)nc2C#N)CC(C)O1 (stereo not drawn)	-3.34 (active)
N#C/C(=C/c1ccc(N2CCCCC2)o1)C(=O)NCCc1c[nH]c2ccccc12	17.5
COc1ccc2nc3ccccc3nc2c1	-1.09
COc1cccc(/C=N/NC(=O)c2oc3nc(-c4ccccc4)cc(-c4ccco4)c3c2N)c1	3.3
